From paper PMC5540273 (PLoS ONE, 2017) come the findings set out here.

Experiment [1] has as its system CAMK1D.
For experiment [2], the system named is CAMK1.
Experiment [3] relates to CAMK2G.
Experiment [4] relates to CAMKK1.
The test system of experiment [5] is T1, CDC2L1.
T1 construct: gene CDK11B

In experiment [6] the test system is CDK9.
In experiment [7] the test system is CDC2L2.
The test system of experiment [8] is CDK2.
Experiment [9] has as its system CDK5.
For experiment [10], the system named is CDK7.
Experiment [11] concerns CDK8.

Some results are limits rather than exact numbers.

The term Kd denotes a measure of binding affinity in units of concentration.
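Further: kd values determined as follow-up on hits from a single-replicate KINOMEscan panel screen.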

With `O=C1NC(=O)C(c2ccc(Cl)cc2)=C1Nc1ccc(O)cc1` [SB-340867], the Kd in [1] and in [2] was greater than 10 µM each time. `COc1cccc(CNC(=O)NC2CCN(c3ccnc(Nc4ccc(F)cc4)n3)C2)c1` (centres unmarked) [GSK1379723] yielded a Kd in experiment [3] greater than 10 µM.

For the compound `CN1c2ccc(-c3ccc(C(N)=O)cc3)cc2-c2[nH]ncc2S1(=O)=O`, the Kd in experiment [4] is greater than 10 µM. With `Cc1c(Cn2c3ccccc3n3c(=O)cc(N4CCOCC4)nc23)cccc1C(F)(F)F` [GSK2306394], the Kd in experiment [5] and in experiment [6] was greater than 10 µM each time. As to `Cc1nccc(-c2c(-c3ccc(F)cc3)ncn2CCCN2CCOCC2)n1.Cl` [SB-282975], the Kd in experiment [5] and in experiment [6] was greater than 10 µM throughout.

In turn, `CC(=O)c1c(C)c2cnc(Nc3ccn(C)n3)nc2n(C2CCCC2)c1=O` yielded a Kd in experiment [7] greater than 10 µM. Take `COC(=O)C(NC(=O)NC1CCN(c2ccnc(Nc3ccc(F)cc3)n2)C1)c1ccccc1` (centres unmarked) [GSK1379712]: the Kd in experiment [8] was greater than 10 µM.

In [9], `Cc1ccc(-c2nc(Nc3ccncc3)c3ccccc3n2)s1` [GSK189015] had a Kd greater than 10 µM. Regarding `O=C(Nc1n[nH]c2nc(-c3ccco3)c(Br)cc12)C1CCN(Cc2ccccc2)C1.O=C(O)[C@H](O)[C@@H](O)C(=O)O` (centres unmarked) [SB-742034], in experiment [10], the Kd was 1.1 µM.

For `Nc1cccc(-c2ccc3c(N)n[nH]c3c2)n1` [GSK2192730], the Kd in [10] was greater than 10 µM. The compound `Cc1cnc(N)c(/C=C/c2cncc(C(=O)NCCc3ccc(Cl)cc3Cl)c2)c1.Cl` [GSK190937] displayed a Kd in experiment [11] of 1.1 µM.
